# About 14,000 (4.5%) of roughly 310,000 compounds showed an effect of 50% or more. The effect is printed as a negative number. Many of the other results were omitted from the sample, so strong results are more common in it than they were.
# Molecular target: human ether-à-go-go-related gene (hERG) potassium channel (human, UniProt Q12809)
# Test: primary screen, population patch clamp on CHO cells stably expressing hERG; higher = less effect of the substance
# 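Further: peak tail current of the secondary pulse compared with the same well before compound.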
# human ether-à-go-go-related gene (hERG) potassium channel, sequence (Q12809 whole entry, looked up): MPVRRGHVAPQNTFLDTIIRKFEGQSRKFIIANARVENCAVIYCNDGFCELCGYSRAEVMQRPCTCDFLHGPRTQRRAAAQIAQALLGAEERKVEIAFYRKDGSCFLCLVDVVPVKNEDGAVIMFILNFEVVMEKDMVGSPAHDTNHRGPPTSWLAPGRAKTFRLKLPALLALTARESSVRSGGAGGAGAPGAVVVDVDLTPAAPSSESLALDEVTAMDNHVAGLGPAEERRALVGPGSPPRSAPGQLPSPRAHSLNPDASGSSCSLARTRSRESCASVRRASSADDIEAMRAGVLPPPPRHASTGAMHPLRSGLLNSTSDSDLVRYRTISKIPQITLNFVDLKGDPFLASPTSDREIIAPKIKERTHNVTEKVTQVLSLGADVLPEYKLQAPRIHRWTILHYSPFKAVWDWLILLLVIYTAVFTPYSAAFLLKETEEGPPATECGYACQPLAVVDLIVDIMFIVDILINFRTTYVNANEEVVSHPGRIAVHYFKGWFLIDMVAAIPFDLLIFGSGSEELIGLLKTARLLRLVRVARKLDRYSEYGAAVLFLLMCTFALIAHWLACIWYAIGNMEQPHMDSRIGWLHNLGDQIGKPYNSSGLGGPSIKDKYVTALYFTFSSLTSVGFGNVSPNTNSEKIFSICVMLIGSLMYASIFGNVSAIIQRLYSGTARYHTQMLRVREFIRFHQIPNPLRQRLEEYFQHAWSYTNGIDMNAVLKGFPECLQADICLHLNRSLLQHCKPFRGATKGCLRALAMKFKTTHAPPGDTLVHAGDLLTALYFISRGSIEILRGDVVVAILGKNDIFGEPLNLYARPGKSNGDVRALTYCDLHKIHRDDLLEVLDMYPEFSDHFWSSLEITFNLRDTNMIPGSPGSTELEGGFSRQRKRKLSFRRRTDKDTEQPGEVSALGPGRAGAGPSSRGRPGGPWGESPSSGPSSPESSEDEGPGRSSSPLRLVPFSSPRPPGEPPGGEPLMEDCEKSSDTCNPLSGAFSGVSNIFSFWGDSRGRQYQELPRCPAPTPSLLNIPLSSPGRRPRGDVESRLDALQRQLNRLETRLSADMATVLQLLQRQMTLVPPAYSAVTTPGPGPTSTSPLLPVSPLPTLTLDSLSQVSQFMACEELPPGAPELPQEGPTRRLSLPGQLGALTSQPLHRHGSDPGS
row,Structure (SMILES),"hERG current change (%, negative = inhibition) at 10uM [%]"
1,CCN(CC(=O)NCc1ccc(Cl)cc1)C(=O)CSc1ccc(Br)cc1,-79.2
2,CC1CCN(S(=O)(=O)c2ccc3c(c2)N(CC(=O)NCCCN2CCCC(C)C2)C(=O)CO3)CC1 (stereo not drawn),-8.35
3,COc1ccc(Cn2c(=O)[nH]c3cc(C(=O)NC4CCCC4)ccc3c2=O)cc1,15.1
4,COc1cc(OC)c(NC(=O)c2cncn2-c2ccc(F)cc2)cc1Cl,-19.7
5,CCOC(=O)c1cc2c(ccn2C)n1CC(=O)N1CCC(Cc2ccccc2)CC1,-24.1
6,COC(=O)CCC(=O)Nc1ccccc1C(N)=O,23.1
7,CCO[C@@H]1OC(C(=O)NCc2ccccc2)=C[C@H](c2coc3ccccc3c2=O)[C@H]1CCCO,-47.5
8,NS(=O)(=O)c1ccc(CCNC(=O)/C=C/c2cccc([N+](=O)[O-])c2)cc1,-13.7
9,CCOc1cc(-c2sc(Nc3cc(C)ccc3OC)n[n+]2-c2ccccc2)ccc1OC.[Cl-],-68.7
10,O=C(CSc1nnc(-c2ccncc2)o1)Nc1ccccc1C(F)(F)F,-0.412
11,O=C(NCC1CCN(C(=O)c2ccc([N+](=O)[O-])cc2)CC1)C(=O)Nc1ccccc1,-36.8
12,O=C(NC1CS(=O)(=O)CC1NCc1ccco1)c1ccccc1 (stereo not drawn),2.09
13,COCCNC(=O)c1ccc(CN2CCC(Cc3ccccc3)CC2)cc1,-11.6
14,O=C(Nc1ccnn1C1CCN(Cc2cccc(OCCO)c2)CC1)C1CCOC1 (stereo not drawn),-2.98
15,O=C(NC1CCCCCC1)c1ccc(CN2CCOCC2)cc1,11.3
16,COc1ccc(/C=N/NC(=O)c2ccccc2[N+](=O)[O-])cc1CN1CCc2cc(OC)c(OC)cc2C1C (stereo not drawn),-63.9
17,CC(=O)c1cccc(OCc2cc(C(=O)NC(C)Cc3cccnc3)no2)c1 (stereo not drawn),-6.23
18,CSc1nc2sc3c(c2c(=O)[nH]1)CC(C)(C)OC3,13.8
19,COc1cc(-c2nc(CN3CCN(CC(C)C)C(=O)[C@@H]3C)c(C)o2)ccc1F,-14.2
20,Cc1cc([N+](=O)[O-])ccc1NC(=O)CSc1nncn1-c1ccccn1,-28.1
21,COc1ccccc1NC(=O)C1=C(C)Nc2nc(CCCO)nn2C1c1ccc2c(c1)OCO2 (stereo not drawn),7.42
22,CCOC(=O)N1CCN(C(=O)COC(=O)COc2c(C)cc(C)cc2C)CC1,-9.8
23,CCOC(=O)C1CCCN(C(=O)/C=C/c2ccc(Cl)cc2)C1 (stereo not drawn),-59.9
24,CC(=O)Nc1cccc2c1OCCO2,6.45
